Experimental data as given in ChEMBL document CHEMBL3988442, “University of Dundee, Small-Polar-MMV Screening Library” (2021).
Screen size: about 48,000 compounds; about 13,000 (27%) showed an effect of 50% or more. The list shows a part of the results.

Each molecule was assayed on Wolbachia pipientis (assay: Anti-Wolbachia Cell-Based Screen). Conditions: 5 µM.
Assay type: functional
Parameters: scale not given: in the data most compounds retested in dose-response had high values

Compound	Percent Effect [%]
CC[C@@H]1N(Cc2ccccn2)CCC[C@]12CCC(=O)N2CCOC	95.06
Cc1ccc(N2CCN(C)c3ncccc3C2)nn1.O=C(O)C(F)(F)F	6.797
Cc1nc(C2(NCc3ccc(C#N)cc3F)CCCCC2)no1	2.337
CC(=O)C1(c2ccccc2)CCN(C(=O)CC2CNCCO2)CC1 (centres undefined)	5.115
Cc1cccc(CN2C[C@@H](NC(=O)C3CC3)[C@H]3OCCC[C@H]32)n1.O=C(O)C(F)(F)F.O=C(O)C(F)(F)F	-26.04
O=C(O)C(F)(F)F.O=C(O)C(F)(F)F.c1cncc(COC[C@H]2CC[C@H]3[C@H](CCN3Cc3nccs3)O2)c1	8.415
CN(C)CCN1CCCC12CCN(C(=O)c1ccncc1)CC2.O=C(O)C(F)(F)F.O=C(O)C(F)(F)F	105
CN1C(=O)C2(CCNCC2)c2cc(F)ccc21.Cl	-10.96
COCCN1CCCC12CCCN(c1ncccn1)C2 (centres undefined)	-3.4
Cc1cnc(N2C[C@H]3CCN(CC4CC4)C[C@H]3C2)nc1.O=C(O)C(F)(F)F	15.24
Cc1cnn(CC(C)NCC(=O)NC2CCOCC2)c1 (centres undefined)	1.556
c1cnc(Nc2ccc(C3CCCCN3)cn2)cn1 (centres undefined)	123.5
CC(C)c1ocnc1C(=O)N1CCC2(CC1)OCCO2	-1.453
Cc1ccc(CN2C[C@H]3OC(=O)N(Cc4ccccn4)[C@H]3C2)o1	4.449
Cn1ccc(CN2CCCC23CCNCC3)n1	-9.611
Cc1noc(C)c1CN1CC2(CCCCN2C)CC1=O.O=C(O)C(F)(F)F (centres undefined)	-9.804
COc1ccc(CNC(C)Cn2cccn2)c(OC)c1OC.Cl (centres undefined)	98.57
O=C(C1CC(=O)N(c2ccccc2)C1)N1CCC2(CC1)OCCO2 (centres undefined)	-2.385
CN(C)c1nccc(N(C)C2CCN(CC3CCOC3)CC2)n1 (centres undefined)	-1.947
CC(=O)N1CCCC2(CN(Cc3ccncc3)CCO2)C1 (centres undefined)	-7.212
Cn1cc(CN2CC[C@@H]3[C@@H]2CCN3C(=O)Cc2cccc(F)c2)cn1.O=C(O)C(F)(F)F	-1.291
Cc1cc(CN2CC[C@@H]3O[C@@H](c4nnc(C)o4)C[C@H]3C2)no1	110.6

Compound	Percent Effect [%]
CCCn1ncc(CN2CCCC(C(=O)c3ccc(Cl)cc3C)C2)c1C (centres undefined)	-13.45
O=C1NCC2(CCCN(Cc3cccnc3)C2)Oc2ccccc21 (centres undefined)	95.18
O=C(O)C(F)(F)F.c1cc(CN2CC[C@@H]3CN(c4cnccn4)C[C@@H]3C2)ccn1	126.3
Cc1cc(CN2C[C@@H]3CN(Cc4ccsc4)CCO[C@@H]3C2)no1	-0.7027
CNC(=O)c1ccc2c(c1)C1(CCN(CC3CC3)CC1)C(=O)N2.O=C(O)C(F)(F)F	108.4
CC(C)OCCNC1(c2ccc(Cl)cc2)CCOCC1	3.7
CN(Cc1cncnc1)[C@H]1CN(CC2CC2)[C@@H]2CCCO[C@@H]21.O=C(O)C(F)(F)F.O=C(O)C(F)(F)F	-10.71
Cc1ccc(N2C[C@@H]3CN(Cc4ccsc4)CCO[C@@H]3C2)nn1.O=C(O)C(F)(F)F.O=C(O)C(F)(F)F	-3.128
CC1COC2(CCN(C(=O)c3ncoc3C(C)C)CC2)O1 (centres undefined)	0.05226
COCCN1C[C@@H](C)[C@@]2(COCCN(C(=O)c3ccncc3)C2)C1.O=C(O)C(F)(F)F.O=C(O)C(F)(F)F	2.912
Cc1cc(CN2CC[C@H]3C[C@H](c4nc(C5CC5)cs4)O[C@@H]3C2)no1	106.7
O=C(NC[C@H]1C[C@@H]2CCN1C[C@@H]2CN1CCCCC1)c1ccco1	3.904
Cc1nn(C)c(C)c1C(C(=O)O)N1CC=C(c2ccccc2)CC1 (centres undefined)	-20.97
O=C(c1ccccc1)N1CCOC2CNCC[C@H]21 (some centres undefined)	121.8
CN1CCN(c2ncccn2)CC12CCC(=O)N(CC1CC1)CC2 (centres undefined)	-4.361
Cc1ncsc1CN1C[C@@H](OCc2ccncc2)[C@H]2OCCC[C@H]21.O=C(O)C(F)(F)F.O=C(O)C(F)(F)F	-3.825
Cc1cc(CN2C[C@@H]3COC[C@]3(CNC(=O)N3CCCC3)C2)no1.O=C(O)C(F)(F)F	-10.59
COCCN1CCCC12CCN(Cc1cccnc1OC)CC2.O=C(O)C(F)(F)F.O=C(O)C(F)(F)F	-1.646
Cc1nocc1C(=O)N1CCOC2(COCCN(CC3CC3)C2)C1 (centres undefined)	116
COc1cccc(CNC(C)Cn2cccn2)c1OC.Cl (centres undefined)	8.103
CCOCC(O)CN1CCN(C(=O)Cc2ccccc2C)CC1 (centres undefined)	-8.235
CC(C)(C)n1cc(C(=O)NCCCn2ccnc2)c2cccnc21	3.37
